Hits are enriched below; roughly 3.7% of the tested compounds scored in any of these assays.
tim23-1 inh – inhibits growth of tim23-1 mutant yeast. inhibition, % at 20 µM. S. cerevisiae tim23-1 growth, BacTiter-Glo luminescence, 24 h. 330,000 compounds, 1.3% hits;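 active = growth inhibition of the mutant yeast at or above 50%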;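 also: temperature-sensitive mutant grown at 25 °C; plate controls were DMSO-treated mutant yeast for no effect and medium wells lacking yeast for full effect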
tim10-1 inh – inhibits growth of tim10-1 mutant yeast; S. cerevisiae tim10-1 ts strain growth, BacTiter-Glo, 24 h; 330,000 compounds, 2.2% hits; inhibition, % at 20 µM; AID 463190;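 active = inhibition of at least 40%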;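 also: mutant grown at 25 °C; 0% = DMSO wells with yeast and 100% = wells holding no yeast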
V-ATPase pH – yeast V-ATPase proton transport regulation by pHLuorin; S. cerevisiae, pHLuorin cytosolic pH fluorescence; response, % at 10 µM; 350,000 compounds, 0.37% hits; in the data active = response mostly above about 7.3%, no sharp cut-off; inactive = mostly below about 5.4%; also: actives read high
TIM10 inh – growth inhibitors of TIM10 yeast strain. S. cerevisiae TIM10 strain growth, BacTiter-Glo luminescence, 24 h. inhibition, % at 10 µM. 330,000 compounds, 1.4% hits. AID 463195;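 active = inhibition of 40% or more at the single tested concentration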;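 also: wild-type TIM10 isogenic control strain grown at permissive 25 °C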
PfHsp90 set2 – growth inhibition of yeast expressing Plasmodium Hsp90; S. cerevisiae expressing PfHsp90, BacTiter-Glo ATP, 48 h; yeast lacking PDR1 and PDR3 efflux regulators; inhibition, % at 9.4 µM; 310,000 compounds, 0.32% hits; AID 504621;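 active = every replicate shows inhibition above about 80%, whatever the replicate mean, limit read from the data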;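 also: 0% = DMSO neutral controls and 100% = 20 µM radicicol positive controls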
tim10-1 conf – tim10-1 yeast growth inhibition, confirmed; shares compounds with tim10-1 inh; S. cerevisiae tim10-1 ts strain growth, BacTiter-Glo, 24 h; inhibition, % at 20 µM; 7,400 compounds, 56% hits;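 active = inhibition of yeast growth at or above a set limit in either of two repeat tests at 20 µM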;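 also: tim10-1 mutant grown at permissive 25 °C to find synthetic lethal compounds; 0% = DMSO yeast wells and 100% = medium wells without yeast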
The depositor's hits bear a star; · = no result shown.

SMILES	tim23-1 inh	tim10-1 inh	V-ATPase pH	TIM10 inh	PfHsp90 set2	tim10-1 conf
Cc1ccnc(NC(=O)c2ccccc2NC(=O)c2ccccc2)c1	40.8	50.0*	4.6	11.7	-4.0	33.0*
COc1ccc(NC(C)=O)cc1S(=O)(=O)N(C)Cc1c(C)nn(-c2ccccc2)c1C	5.6	10.7	1.2	-5.6	·	·
CCCc1ccc(OCC(=O)Nc2cc(S(=O)(=O)CC)ccc2O)cc1	6.4	-1.0	-0.6	-13.7	15.4	·
O=C1C2C3C=CC(CNS(=O)(=O)c4ccccc4[N+](=O)[O-])(O3)C2C(=O)N1c1ccccc1 (stereo unspecified)	4.7	22.4	2.9	10.1	110.7*	·
Cc1cc(F)ccc1S(=O)(=O)N1CCCOC1CNC(=O)C(=O)NCc1ccc2c(c1)OCO2 (stereo unspecified)	-4.7	-5.3	-0.3	-3.9	-55.7	·
CCOC(=O)c1c(C)c(C(=O)Nc2ccccc2)c(C)n1CC	11.8	20.3	20.1*	15.3	14.9	·
CC(=O)N1CCOc2ccc(S(=O)(=O)N3CCN(c4cc(C)ccc4C)CC3)cc21	33.9	43.1*	0.4	14.7	8.1	33.9*
CN(CC(=O)Nc1cccc(S(=O)(=O)N2CCCC2)c1)CC(=O)Nc1ccc(Cl)c(C(F)(F)F)c1	-18.1	3.1	-1.1	11.8	·	·
O=C(Nc1c(Cl)ccc2nsnc12)c1ccc([N+](=O)[O-])o1	40.6	51.6*	4.8	28.1	-6.0	33.4*
Cc1csc(N/N=C/c2ccc(O)c([N+](=O)[O-])c2)n1	40.2	50.5*	-2.6	30.0	·	33.0*
COc1ccc(NC(=O)c2ccc(OC(=S)N(C)c3ccc(OC)cc3)cc2)cc1	10.0	13.1	1.8	-4.5	-5.2	·
COC(=O)/C(=C/c1cccnc1)NC(=O)c1ccccc1	1.4	-7.1	2.2	7.4	-36.2	·
CCCc1cc(=O)n2nc(N3CCC(C(=O)N4CCN(c5cccc(OC)c5)CC4)CC3)sc2n1	11.2	-0.2	-0.7	9.5	22.8	·
COc1ccc(C(=O)Nc2ccccc2C(N)=O)cc1	15.2	-6.3	1.4	-11.0	39.0	·
Cc1ccc(C2CC2C(=O)NNC(=S)Nc2ccc(Cl)cc2)cc1 (stereo unspecified)	4.0	46.5*	-3.8	6.8	11.1	31.4
O=C(CN1CCC(n2nnc3cc(C(F)(F)F)ccc32)CC1)N1CCc2ccccc21	47.8	46.2*	2.6	23.9	4.2	36.5*
O=C(Nc1ccc(Cl)cn1)C1CCCN(c2ncnc3c2nc2n3CCCCC2)C1 (stereo unspecified)	34.8	-3.1	3.0	3.5	17.4	·
Cc1ccc(C(=O)Nc2ccc(C(=O)N3CCCCC3C)cc2)cc1 (stereo unspecified)	22.0	46.5*	-1.2	13.0	16.8	26.4
Cc1c(NS(=O)(=O)c2cc(C(=O)OCC(=O)c3ccccc3F)ccc2Cl)c(=O)n(-c2ccccc2)n1C	·	·	-0.1	·	·	·
CCc1c(C)sc(NC(=O)c2cc(C)on2)c1C#N	28.0	22.4	-0.9	19.5	25.0	·
CCOC(=O)c1cc(NC(=O)Nc2ccccc2OC)c(C)nc1C	10.9	41.1*	-0.9	20.2	-1.7	21.6
Cc1cccc(NC(=S)/N=C(\N)Nc2nc(C)c3ccccc3n2)c1	35.3	44.1*	3.0	32.8	-4.1	27.1
CCc1nc2ccc(Cc3ccc4nc(CC)[nH]c4c3)cc2[nH]1	1.2	23.8	3.5	24.2	16.3	·
CCn1c2ccccc2c2nnc(SCC(N)=O)nc21	5.6	-5.8	-0.9	-5.0	-21.7	·
CCN(c1ccccc1)S(=O)(=O)c1cc(C(=O)NCC(c2ccc(OC)cc2)N(C)C)ccc1C (stereo unspecified)	·	·	-2.4	·	0.4	·
SMILES	tim23-1 inh	tim10-1 inh	V-ATPase pH	TIM10 inh	PfHsp90 set2	tim10-1 conf
O=C(Nc1nc2ccc(Cl)cc2s1)c1ccco1	33.6	40.1*	-1.5	39.4	11.7	29.9
O=c1cc(-c2ccccc2)nc2c(-c3ccccc3)c(C(F)(F)F)[nH]n12	3.3	-5.3	-3.5	-2.7	·	·
CCCCCn1c(=N)c(S(=O)(=O)c2ccc(Br)cc2)cc2c(=O)n3cccc(C)c3nc21	13.1	39.2	-4.1	0.9	12.8	·
Cc1ccc(Nc2c(-c3ccccc3O)nc3cnccn23)cc1	46.9	40.1*	3.4	13.8	-1.9	26.9
COc1ccc(C(CCNCc2ccc(F)cc2)c2ccc(F)cc2)cc1 (stereo unspecified)	32.0	-0.3	2.5	19.7	6.5	·
O=C1/C(=C\c2ccc(Br)o2)Cc2ccccc21	26.9	14.2	0.4	20.0	27.4	·
Cc1ccc(-n2nc(C)c(C(=O)Nc3cccc(C(=O)NC4CC4)c3)n2)c(C)c1	28.2	44.1*	4.0	15.2	-6.6	18.4
CCOC(=O)C1CCN(c2cc3c(cc2NC(=O)c2ccccc2OCC)n(C)c(=O)n3C)CC1	30.4	47.5*	2.9	-19.9	-53.5	-0.4
Cc1ccc(C(=O)Nc2nc3ccccc3[nH]2)cc1	8.9	-20.3	3.1	4.5	28.8	·
O=C(NCCn1ccc2ccccc21)c1ccc(S(=O)(=O)N2CCCCC2)cc1	34.2	41.0*	1.4	20.2	8.1	27.4
O=C(CSc1nnc(-c2ccc(F)cc2)o1)N1CCCC1	1.8	0.1	-1.0	-15.1	29.2	·
CC(C)(C)c1cc(C2COC(=O)COCCOCC(=O)OCCOCCO2)cc(C(C)(C)C)c1O (stereo unspecified)	·	·	1.9	·	10.9	·
CCCC(=O)Nc1cc(C)c(NC(=O)C23CC4CC(CC(C4)C2)C3)cn1	24.5	42.4*	-1.9	35.8	3.6	31.8*
COc1cc([N+](=O)[O-])cc(/C=N/NC(=O)CSc2nnc(-c3ccccc3)n2C)c1O	-3.7	0.8	·	12.8	·	·
CCc1nc(SCc2nc3ccccc3[nH]2)c2oc3ccccc3c2n1	26.2	40.2*	2.5	9.6	13.3	19.1
O=C(c1cc(-c2ccccc2Cl)nc2ccccc12)N1CCN(c2ccccc2O)CC1	40.2	22.9	-0.5	20.2	·	·
COc1cc2c(C(=O)N3CCN(C)CC3)c(C)n(-c3ccccc3)c2cc1Br	20.7	50.2*	0.4	19.8	-15.1	26.9
COc1ccc(S(=O)(=O)N2CCCCC2)cc1NC(=O)c1c(F)cccc1Cl	24.2	27.4	-6.4	17.2	-0.4	·
CCCN1C(=O)/C(=C/c2ccc(C)s2)SC1=Nc1ccc(OC)cc1	-6.2	7.5	-8.1	6.4	7.1	·
O=C(COC(=O)c1ccc2ccccc2c1)NCc1ccccc1	·	·	-4.3	·	·	·
Cc1ccc(S(=O)(=O)n2nc(OC(=O)c3ccco3)cc2N)cc1	34.0	42.2*	-2.0	6.1	·	26.9
CN1/C(=C\C(=O)COC(=O)CN2C(=O)C3CC=CCC3C2=O)C(C)(C)c2ccccc21 (stereo unspecified)	21.0	41.7*	3.2	11.8	-93.0	22.2
Cc1ccc(C(O)P(=O)(OCCC(C)C)c2ccc(N(C)C)cc2)cc1 (stereo unspecified)	33.6	41.1*	2.0	18.4	-34.1	18.6
Cc1cccc(Nc2nc(N)c([N+](=O)[O-])c(N3CC(C)OC(C)C3)n2)c1 (stereo unspecified)	29.6	7.5	-0.7	23.6	-2.5	·

High-throughput results deposited in PubChem by several laboratories.
